Measured values from PubChem BioAssay (NCI).
Compounds without any hit were thinned out: in the full panel of roughly 79,000, 15% have a hit. Rule as the data show it: active = growth inhibition above about 70%; inactive = the rest.

How the values were obtained:
[1] = NCI Yeast Anticancer Drug Screen. Data for the rad50 strain (AID 155);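 also: 0% = growth of vehicle-only cultures of the same strain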; conditions: S. cerevisiae rad50 strain growth inhibition; at 50.0 µM; hits give high values
Outline: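 DNA repair mutant yeast, compound exposure, growth read-out; inhibition is taken relative to vehicle.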

[2] = NCI Yeast Anticancer Drug Screen. Data for the mec2-1 strain (AID 157); conditions: S. cerevisiae mec2-1 strain, at 50.0 µM, hits give high values
Outline: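 Compounds were applied to mec2-1 yeast cells. Their growth was then compared with that of vehicle-treated cultures to give growth inhibition.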

[3] = NCI Yeast Anticancer Drug Screen. Data for the sgs1 mgt1 strain (AID 161);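 also: 0% = growth of cultures given vehicle only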; conditions: S. cerevisiae sgs1 mgt1 strain, at 50.0 µM, hits give high values
Outline: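 Compounds are added to genetically altered yeast, and growth is compared with cultures given vehicle alone to give percent inhibition.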

[4] = NCI Yeast Anticancer Drug Screen. Data for the bub3 strain (AID 167); conditions: S. cerevisiae bub3 mutant strain, at 50.0 µM, hits give high values
Outline: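 In this screen, a yeast mutant lacking normal mitotic checkpoint function is challenged with compound. Relative growth versus vehicle gives the inhibition value.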

[5] = NCI Yeast Anticancer Drug Screen. Data for the mlh1 rad18 strain (AID 175); conditions: S. cerevisiae mlh1 rad18 strain growth inhibition; at 50.0 µM; hits give high values
Outline: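 A repair-deficient yeast strain is exposed to test compound, and growth is scored relative to vehicle-treated controls.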

[6] = NCI Yeast Anticancer Drug Screen. Data for the cln2 rad14 strain (AID 165);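 also: 0% = growth equal to vehicle treated cultures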; conditions: S. cerevisiae cln2 rad14 strain, at 50.0 µM, hits give high values
Outline: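 Strain: cln2 rad14 yeast, altered in cell cycle control and DNA damage repair. Read-out: growth inhibition vs vehicle.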

Measured: growth inhibition

CCOc1ccc(N2C(=O)C(=O)C(C#N)(c3nc4ccccc4o3)C(=O)C2=O)cc1
inactive: [1] 9.25% | [2] 33.7% | [3] 5.95% | [4] -0.7% | [5] 15.2%

Cc1cc(=O)[nH]c2[nH][nH]c(=O)c12
inactive: [1] -12.3% | [2] -28.6% | [3] -43.6% | [4] 2.85% | [5] -8.8%

BrCCOC(OCCBr)(c1ccccc1)c1ccccc1
inactive: [1] 19.8% | [2] -10.9% | [3] 2.3% | [4] 4.95% | [5] 6.3%

O=C1NNC=Nc2ccc(cc2)S(=O)(=O)c2ccc(cc2)N=CNNC1=O
inactive: [1] 41.5% | [2] -1.9% | [3] -20.1% | [4] -5.85% | [5] -45.9%

CC1C(NNC(N)=O)Oc2cc3c(cc2C1c1ccccc1O)OCO3 (stereo not given)
inactive: [1] -5.7% | [2] -25.4% | [3] 11.8% | [4] -11.1% | [5] -4.75%

COC(=O)[C@@H]1Cc2ccc(OC)c(c2)OCCC(=O)N1
inactive: [1] -37% | [2] 0% | [3] 21.7% | [4] -13% | [5] -12.2%

CCCCOCCOCCO
inactive: [1] -18.2% | [2] -21.6% | [3] -15.7% | [4] 1.45% | [5] 1.5%

CC1(C)CC(=O)N(Nc2ccccc2)C1=O
inactive: [1] -8.55% | [2] -7.6% | [3] -8.8% | [4] -12.7% | [5] -13.7%

COc1cc(C2C3=C(COC3=O)Oc3cc4c(cc32)OCO4)cc(OC)c1OC(C)=O (stereo not given)
inactive: [1] -15.5% | [2] -22.9% | [3] 1.55% | [4] -8.3% | [5] -2.5%

COc1cc(C(OC(C)=O)OC(C)=O)c(Cl)cc1OC(C)=O
inactive: [1] 5.5% | [2] 5.15% | [3] 17.1% | [4] -2.6% | [5] 11.8%

Nc1ncnc2c1[nH]c(=O)n2-c1ccccc1
inactive: [1] -46.6% | [2] -30.5% | [3] -16.6% | [4] -17.1% | [5] -6.9%

NC(=NCc1ccncc1)N/N=C\c1ccnc2ccccc12
inactive: [1] 4.15% | [2] 10.9% | [3] 7.75% | [4] -9.5% | [5] 7.75%

CN(C)CN1CSC(=S)N(CN(C)C)C1
inactive: [1] 20.2% | [2] 37% | [3] 6% | [4] -5% | [5] 26.4%

CC(=O)OC1C(NC(=O)OCc2ccccc2)CC(NC(=O)OCc2ccccc2)C(O)C1O (stereo not given)
inactive: [1] 34.4% | [2] -12.5% | [3] 5.4% | [4] -1.9% | [5] 4.9%

O=C(C(c1ccccc1)c1ccccc1)N(CCO)c1ccccc1
inactive: [1] -12% | [2] -28.6% | [3] -4.2% | [4] -4.6% | [5] -0.65%

CC1(C)CNC(=O)C2(C=NC(C)(C)CNC(=O)C3(C=N1)CCCO3)CCCO2 (stereo not given)
inactive: [1] -10.2% | [2] -5.6% | [3] -36.2% | [4] -17.6% | [5] -11.2%

CC1=C[P+](c2ccccc2)(c2ccccc2)C=C(C)O1
inactive: [1] 8.9% | [2] 3.55% | [3] 12.6% | [4] 4.5% | [5] 4.25%

CCOC(=O)CN=C1NNS(=O)(=O)c2ccccc21
inactive: [1] 3.55% | [2] -17.4% | [3] -10.2% | [4] -23.1% | [5] 6.35%

Cc1cc(C)n(/N=C/c2ccco2)c(=O)c1C#N
inactive: [1] -20.3% | [2] -33.1% | [3] -26.1% | [4] -17.5% | [5] -10.7%

COC(=O)C(C(=O)C(=O)Nc1ccc(C)cc1C)c1nc2ccc([N+](=O)[O-])cc2[nH]c1=O (stereo not given)
inactive: [1] 9.05% | [2] -1.7% | [3] 4.05% | [4] 4.2% | [5] 6.65%

O=C1OC(=O)c2c1cccc2[N+](=O)[O-]
inactive: [1] -7.55% | [2] 0% | [3] -2.6% | [4] -5.2% | [5] 2.7%

O=C(NC(=O)C(F)(F)C(F)(F)F)Nc1cc(F)ccc1F
inactive: [1] 5.15% | [2] -2.05% | [3] 1.45% | [4] -6.55% | [5] -29%

CC1CCCc2c1c1ccc3c(O)cccc3c1oc2=O (stereo not given)
inactive: [1] -10% | [2] -4.15% | [3] -15.4% | [4] -5.95% | [5] -18.9%

Cc1nc2c(c(-c3ccccc3)n1)Cc1ccccc1O2
inactive: [1] -4.05% | [2] -12.4% | [3] 7.55% | [4] 25.8% | [5] 0%

Cc1cc(C)c2c(-c3ccccc3)cc(=O)[nH]c2c1
inactive: [1] -33% | [2] -16.1% | [3] -29.4% | [4] -33.7% | [5] -51.1%

c1ccc(C2(c3ccccc3)CCc3ccccc3O2)cc1
inactive: [1] 27.5% | [2] 15.6% | [3] 4.7% | [4] -9.6% | [5] 31.9%

CC(C)CCCCCCCCCCCCC(=O)NCC(=O)NC1C(C)OC(Nc2ncnc3c2ncn3C)C(O)C1O (stereo not given)
inactive: [1] 10% | [2] -14.5% | [3] 9.3% | [4] 4.05% | [5] 11.4%

CNC(=O)Nc1ccc(OC)cc1OC
inactive: [1] 3% | [2] -6.2% | [3] -8.35% | [4] 3.2% | [5] -18.6%

COC(=O)c1n[nH]n(Cc2cccs2)c1=O (tested in a mixture with another compound)
inactive: [1] 14.8% | [2] 13.9% | [3] 16.1% | [6] -0.85% | [5] 26.2%

Nc1[nH]c(=S)nc2nc3c(c(-c4ccccc4)c12)CCCC3
inactive: [1] -45.9% | [2] -13.5% | [3] 6.95% | [4] -13.6% | [5] -14.4%

Brc1ccccc1/C=N\N=C\c1ccccc1Br
inactive: [1] 12.9% | [2] 2.5% | [3] 12.2% | [4] -6.4% | [5] 5.35%

Cc1cc(CC(O)(c2ccccc2)c2ccccc2)nc2[nH]c(=O)ccc12
inactive: [1] 0.7% | [2] -6.7% | [3] -1.05% | [4] 6.95% | [5] -1.35%

CC(=O)NC(Cc1ccccc1)c1ccccc1 (stereo not given)
inactive: [1] 17.1% | [2] -8.2% | [3] 11.1% | [4] 21.6% | [5] 10.8%

COC(=O)c1ccc(C(=O)OC)c2nn3c(N)nnc3nc12
inactive: [1] 8.85% | [2] 15% | [3] 7.55% | [4] 9.15% | [5] 2.9%

COC(CNCCO)c1ccccc1 (stereo not given)
inactive: [1] 3.1% | [2] -17.6% | [3] -0.45% | [4] -6.15% | [5] -5.45%

O=S1(=O)C2CCC(C2)C1Cl (stereo not given)
inactive: [1] 4.5% | [2] 2.75% | [3] 7.45% | [4] -1.05% | [5] 4.2%

CCOC(=O)NC(Nc1ncccn1)(C(=O)OCC)C(F)(F)F (stereo not given)
inactive: [1] -28.9% | [2] -29.4% | [3] -77.3% | [4] -39.8% | [5] -34.9%

C(/C=N/NC1=NCCCCN1)=N\NC1=NCCCCN1
inactive: [1] -6.7% | [2] -13% | [3] -9.05% | [4] -13.6% | [5] -11.2%

COc1cc(C2NCCC(c3ccccc3)(c3ccccc3)N2)cc(OC)c1OC (stereo not given)
inactive: [1] -30.9% | [2] -4.65% | [3] 5.25% | [4] -7.6% | [5] 5.5%

ClCCCCC(Cl)(Cl)Cl
inactive: [1] 27.9% | [2] 27.6% | [3] 10.4% | [4] 21.9% | [5] 23.3%

C#CCOCCCC(=O)O
inactive: [1] 6.95% | [2] -8.2% | [6] 0.3% | [4] 16.2% | [5] 11.7%

c1ccc(C(Sc2c[nH]c3ccccc23)(c2ccccc2)c2ccccc2)cc1 (tested in a mixture with another compound)
inactive: [1] -20.4% | [2] -11.7% | [6] 1.9% | [4] -38.5% | [5] -25.1%

CN(C)n1c(O)c(N=O)sc1=S
inactive: [1] -30.9% | [2] -6.25% | [6] -25.7% | [4] -10.1% | [5] 5.55%

O=c1c2cc([N+](=O)[O-])ccc2c2ccc([N+](=O)[O-])cc2c(=O)n1-c1ccc2c(c1)Cc1ccccc1-2
inactive: [1] 21.5% | [2] -21% | [6] -21.4% | [4] -8.35% | [5] -5%

COC(=O)c1cc(-c2ccc(F)cc2)[nH]c(=O)c1C#N
inactive: [1] 6.3% | [2] -10.4% | [6] 13.4% | [4] -25.8% | [5] 16.6%

Cc1ncc2c(=O)c3c(oc2n1)c1ccccc1n3Cc1ccccc1
inactive: [1] 8.75% | [2] 9.15% | [6] 3.1% | [4] 11.7% | [5] -4.1%
